{"source": "PubChem BioAssay (NCATS)", "note": "Records with an inconclusive call do not appear. A call without a number means that no potency is given here. Activity calls are given as the source filed them. Calls follow the shape of the dose curve; as a rule, active = well fitted curve in the direction sought with a large enough effect; inconclusive = small, poorly fitted or top-dose-only effect, or another doubt; inactive = no such curve, though single readings can be large; an effect the other way counts as inactive or inconclusive.", "data": [{"test_system": "not listed separately", "test": "Confirmation and Secondary Assay for Modulators of Hemoglobin Beta Chain Splicing at IVS2 654 locus (AID 910);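 also: HeLa cells stably carrying EGFP split by mutant beta-globin IVS2-654 intron; per-well total GFP intensity by laser scanning cytometry after 2-day treatment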", "conditions": "HeLa EGFP-654 splicing reporter, GFP fluorescence, 48 h; series mostly up to 46.1 µM", "outline": "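Readout: per-well total peak green fluorescence (488 nm ex, 500–520 nm em) from objects 5–250 µm, reflecting correct splicing of an EGFP-654 reporter. Compounds were applied for 2 days at 37 °C to overnight-plated HeLa EGFP-654 cells; controls were DMSO and 500 nM IVS2-654 PNA.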", "values": [{"compound": "NC(=O)NO", "Potency": "inactive"}, {"compound": "O=c1c(O)c(-c2ccc(O)c(O)c2)oc2cc(O)cc(O)c12", "Potency": "inactive"}, {"compound": "CCc1cccc2c3c([nH]c12)C(CC)(CC(=O)O)OCC3", "note": "(stereo not drawn)", "Potency": "inactive"}, {"compound": "Cc1ccc(C(=O)Nc2ccc(S(=O)(=O)O)c3cc(S(=O)(=O)O)cc(S(=O)(=O)O)c23)cc1NC(=O)c1cccc(NC(=O)Nc2cccc(C(=O)Nc3cc(C(=O)Nc4ccc(S(=O)(=O)O)c5cc(S(=O)(=O)O)cc(S(=O)(=O)O)c45)ccc3C)c2)c1", "Potency": "inactive"}, {"compound": "CN(C)CCOC(c1ccccc1)c1ccccc1", "Potency": "inactive"}, {"compound": "CN1CCN(CCCN2c3ccccc3Sc3ccc(Cl)cc32)CC1", "Potency": "inactive"}, {"compound": "O=C(CCCN1CCC(O)(c2ccc(Cl)cc2)CC1)c1ccc(F)cc1", "Potency": "inactive"}, {"compound": "CNCCCC12CCC(c3ccccc31)c1ccccc12", "Potency": "inactive"}, {"compound": "CN1CCN(C2=Nc3cc(Cl)ccc3Nc3ccccc32)CC1", "Potency": "inactive"}, {"compound": "CN(C)C(=O)C(CCN1CCC(O)(c2ccc(Cl)cc2)CC1)(c1ccccc1)c1ccccc1", "Potency": "inactive"}, {"compound": "OCCN1CCN(CCCN2c3ccccc3Sc3ccc(C(F)(F)F)cc32)CC1", "Potency": "inactive"}, {"compound": "CCCCc1oc2ccccc2c1C(=O)c1cc(I)c(OCCN(CC)CC)c(I)c1", "Potency": "inactive"}, {"compound": "Cc1ccccc1N1C(=O)c2cc(S(N)(=O)=O)c(Cl)cc2NC1C", "note": "(stereo not drawn)", "Potency": "inactive"}, {"compound": "OCCN(CCO)c1nc(N2CCCCC2)c2nc(N(CCO)CCO)nc(N3CCCCC3)c2n1", "Potency": "inactive"}, {"compound": "CC(C)Cc1ccc(C(C)C(=O)O)cc1", "note": "(stereo not drawn)", "Potency": "inactive"}, {"compound": "Cc1cc(C(C)(C)C)cc(C)c1CC1=NCCN1", "Potency": "inactive"}]}, {"test_system": "not listed separately", "test": "Cell Viability - LYMP2-001 (AID 921); also: nearly all actives have a fitted effect of over 70% in size", "conditions": "LYMP2-001 lymphoblastoid cell viability; series mostly up to 92.2 µM", "outline": "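Human lymphoblastoid LYMP2-001 cells, 2500 per well, in complete medium, treated 24 h at 37 C. Viability from cellular ATP by CellTiter-Glo luminescence; AC50 from Hill-equation fits of qHTS concentration-response.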", "values": [{"compound": "NCCS(=O)(=O)O", "outcome": "inactive"}, {"compound": "Cc1cn([C@H]2C=C[C@@H](CO)O2)c(=O)[nH]c1=O", "outcome": "inactive"}, {"compound": "Cc1cn([C@H]2C[C@H](N=[N+]=[N-])[C@@H](CO)O2)c(=O)[nH]c1=O", "outcome": "inactive"}]}, {"target": "Muscarinic acetylcholine receptor M1 (Rattus norvegicus) (UniProt P08482)", "sequence (P08482 whole entry, looked up)": "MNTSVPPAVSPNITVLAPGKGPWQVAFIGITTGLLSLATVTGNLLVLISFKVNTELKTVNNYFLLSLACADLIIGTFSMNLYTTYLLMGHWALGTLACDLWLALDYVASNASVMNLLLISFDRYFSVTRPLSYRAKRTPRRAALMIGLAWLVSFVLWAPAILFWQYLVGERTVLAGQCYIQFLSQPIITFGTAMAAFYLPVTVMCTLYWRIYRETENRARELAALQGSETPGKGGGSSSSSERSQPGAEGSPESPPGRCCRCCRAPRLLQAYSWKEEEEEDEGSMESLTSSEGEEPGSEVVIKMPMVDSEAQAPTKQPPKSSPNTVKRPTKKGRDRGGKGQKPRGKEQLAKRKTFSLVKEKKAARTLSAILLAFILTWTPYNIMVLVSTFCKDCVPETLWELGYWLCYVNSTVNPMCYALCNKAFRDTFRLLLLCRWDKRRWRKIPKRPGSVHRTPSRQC", "test": "qHTS Assay for Antagonists of Acetylcholine Muscarinic M1 Receptor: Kinetic Measurement of Intracellular Calcium Response (AID 943); also: nearly all actives have a fitted effect of over 75% in size; also: potency is read from the fitted curve at half-maximal effect", "conditions": "M1-expressing cells, kinetic intracellular calcium fluorescence; series mostly up to 35.3 µM", "outline": "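Rat M1-CHO cells, 2000/well, overnight → Fluo-4 no-wash dye with probenecid, 1 h 37C → compound 10 min, room temp → basal read 6 s → carbachol EC80 (100 nM) → 4 min kinetic read; peak/basal.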", "values": [{"compound": "NCCS(=O)(=O)O", "Potency": "inactive"}, {"compound": "CCOC(=O)Nc1ccc(NCc2ccc(F)cc2)nc1N", "Potency": "inactive"}, {"compound": "Cc1ccc(C(=O)Nc2ccc(S(=O)(=O)O)c3cc(S(=O)(=O)O)cc(S(=O)(=O)O)c23)cc1NC(=O)c1cccc(NC(=O)Nc2cccc(C(=O)Nc3cc(C(=O)Nc4ccc(S(=O)(=O)O)c5cc(S(=O)(=O)O)cc(S(=O)(=O)O)c45)ccc3C)c2)c1", "Potency": "1580 nM (active)"}, {"compound": "Cn1ccc2cc3c(cc21)CCN3C(=O)Nc1cccnc1", "Potency": "inactive"}]}]}
